From PubChem BioAssay (NCI)
About 83,000 compounds went through this panel and 20% of them were active in at least one assay; those are over-represented in the sample as a whole.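 Single-concentration screen, 48 h exposure, 96-well plates. Endpoint: percent growth. Below 10 = active.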 Activity calls are given as the source filed them.

Legend:
Experiment in all cases: NCI-60 one-dose screen, 48 h (100 = growth as untreated, 0 = no growth, -100 = all killed)
Settings in all cases: 10 µM unless noted
SR leukemia = system: SR leukemia
RPMI-8226 leukemia = system: RPMI-8226 leukemia
OVCAR-8 ovarian = system: OVCAR-8 ovarian
OVCAR-5 ovarian = system: OVCAR-5 ovarian
OVCAR-4 ovarian = system: OVCAR-4 ovarian
SK-OV-3 ovarian = system: SK-OV-3 ovarian
IGROV1 ovarian = system: IGROV1 ovarian
OVCAR-3 ovarian = system: OVCAR-3 ovarian
HS 578T breast = system: HS 578T breast
NCI/ADR-RES ovarian = system: NCI/ADR-RES ovarian

Measured: growth

C/C=C(\C)C(=O)N[C@H]1C(O)C[C@]2(C)C3CC[C@@]4(C)C(CC[C@@H]4C(C)N(C)C)C3CCC2C1O (stereo not given in full)
active: SR leukemia -30.4% | RPMI-8226 leukemia -12.3%
inactive: OVCAR-8 ovarian 84.2% | OVCAR-5 ovarian 95% | OVCAR-4 ovarian 24.2% | SK-OV-3 ovarian 87.7% | IGROV1 ovarian 66% | OVCAR-3 ovarian 33.5% | HS 578T breast 71.5% | NCI/ADR-RES ovarian 81.3%

Cc1ccc(NC(=O)Cn2c(Br)nc3c2c(=O)n(C)c(=O)n3C)cc1
inactive: SR leukemia 12% | RPMI-8226 leukemia 38.5% | OVCAR-8 ovarian 28.4% | OVCAR-5 ovarian 27.9% | IGROV1 ovarian 33.1%
active: OVCAR-4 ovarian -44.9% | SK-OV-3 ovarian 5.9% | OVCAR-3 ovarian -19.8% | HS 578T breast 8.55% | NCI/ADR-RES ovarian 4.04%

CC(C)CCN(CCC(C)C)CC(O)c1cc2c(c3ccccc13)CCCC2 (stereo not given)
inactive: SR leukemia 11.8% | RPMI-8226 leukemia 49.3% | OVCAR-8 ovarian 81.6% | OVCAR-5 ovarian 71.5% | OVCAR-4 ovarian 78.2% | SK-OV-3 ovarian 76.8% | IGROV1 ovarian 64.2% | OVCAR-3 ovarian 85% | HS 578T breast 80.6% | NCI/ADR-RES ovarian 71.8%

COc1cc(/C=C/C(=O)/C=C(O)/C=C/c2ccc(OC(=O)C34CC5CC(CC(C5)C3)C4)c(OC)c2)ccc1OC(=O)C12CC3CC(CC(C3)C1)C2
inactive: SR leukemia 120% | RPMI-8226 leukemia 105% | OVCAR-8 ovarian 104% | OVCAR-5 ovarian 97.1% | OVCAR-4 ovarian 104% | SK-OV-3 ovarian 114% | IGROV1 ovarian 92.5% | OVCAR-3 ovarian 109% | HS 578T breast 94.2% | NCI/ADR-RES ovarian 104%

CC(=O)O[C@H]1C[C@@H]2C(C)(C)C(=O)CC[C@@]2(C)c2ccc(C(C)C)cc21
inactive: SR leukemia 105% | RPMI-8226 leukemia 108% | OVCAR-8 ovarian 101% | OVCAR-5 ovarian 119% | OVCAR-4 ovarian 104% | SK-OV-3 ovarian 109% | IGROV1 ovarian 101% | OVCAR-3 ovarian 102% | HS 578T breast 102% | NCI/ADR-RES ovarian 108%

Cn1c2c(c3ccc(Cl)c(Cl)c31)C(C#N)C(C)(C)NC2=O (stereo not given)
active: IGROV1 ovarian -5.28%
inactive: SR leukemia 66% | RPMI-8226 leukemia 72.1% | OVCAR-8 ovarian 95.1% | OVCAR-5 ovarian 77.7% | OVCAR-4 ovarian 89.6% | SK-OV-3 ovarian 105% | OVCAR-3 ovarian 71.3% | HS 578T breast 34.1% | NCI/ADR-RES ovarian 81.6%

Cc1c(CC(=S)N2CCOCC2)nnn1-c1cccc(C(F)(F)F)c1
inactive: SR leukemia 105% | RPMI-8226 leukemia 103% | OVCAR-8 ovarian 104% | OVCAR-5 ovarian 97.8% | OVCAR-4 ovarian 103% | SK-OV-3 ovarian 108% | IGROV1 ovarian 104% | OVCAR-3 ovarian 110% | HS 578T breast 99.9% | NCI/ADR-RES ovarian 105%

CCN1CCN(CC(=O)Nc2nc3ccc(NCc4ccc(F)cc4)cc3s2)CC1
inactive: SR leukemia 80.2% | RPMI-8226 leukemia 77.3% | OVCAR-8 ovarian 95.6% | OVCAR-5 ovarian 94.8% | OVCAR-4 ovarian 84% | SK-OV-3 ovarian 105% | IGROV1 ovarian 103% | OVCAR-3 ovarian 99.4% | HS 578T breast 92.9% | NCI/ADR-RES ovarian 92.2%

O=C1/C=C/[C@@H](O)[C@@H]2C[C@@H](O)C[C@H]2/C=C/CCC[C@@H](O)CCO1
inactive: SR leukemia 101% | RPMI-8226 leukemia 126% | OVCAR-8 ovarian 66.6% | OVCAR-5 ovarian 113% | OVCAR-4 ovarian 85.4% | SK-OV-3 ovarian 90.3% | IGROV1 ovarian 108% | OVCAR-3 ovarian 106% | HS 578T breast 41.9% | NCI/ADR-RES ovarian 89.2%

Cc1c2cccnc2c(C)c2c1c1cc(CO)ccc1n2C
active: OVCAR-5 ovarian 2.92% | IGROV1 ovarian 4.27%
inactive: SR leukemia 14.3% | RPMI-8226 leukemia 23.1% | OVCAR-8 ovarian 28.6% | OVCAR-4 ovarian 33.3% | SK-OV-3 ovarian 43.1% | OVCAR-3 ovarian 25.2% | HS 578T breast 47.6% | NCI/ADR-RES ovarian 24.2%

Cc1ccccc1Nc1cc(O)c2c(=O)cc(-c3ccccc3)oc2c1
active: SR leukemia 7.93% | OVCAR-3 ovarian -4.27% | NCI/ADR-RES ovarian 4.9%
inactive: RPMI-8226 leukemia 29.7% | OVCAR-8 ovarian 52.5% | OVCAR-5 ovarian 89.2% | OVCAR-4 ovarian 53.1% | SK-OV-3 ovarian 59.3% | IGROV1 ovarian 45.3% | HS 578T breast 44.7%

Cc1cccc[n+]1C1c2ccccc2-c2ccccc21
inactive: SR leukemia 102% | RPMI-8226 leukemia 70.7% | OVCAR-8 ovarian 96.6% | OVCAR-5 ovarian 99% | OVCAR-4 ovarian 97.8% | SK-OV-3 ovarian 73.3% | IGROV1 ovarian 92.2% | OVCAR-3 ovarian 98.5% | HS 578T breast 101% | NCI/ADR-RES ovarian 111%

COc1ccc2c(c1)c(/C(O)=C1\COC(=O)C1=O)cn2Cc1ccc(F)cc1
inactive: SR leukemia 136% | RPMI-8226 leukemia 72.1% | OVCAR-8 ovarian 111% | OVCAR-5 ovarian 98% | OVCAR-4 ovarian 97.1% | SK-OV-3 ovarian 110% | IGROV1 ovarian 44% | OVCAR-3 ovarian 107% | HS 578T breast 109% | NCI/ADR-RES ovarian 107%

[2H]C([2H])([2H])Oc1ccc(F)cc1/C=C/C(=O)/C=C(/C=C/c1cc(F)ccc1OC([2H])([2H])[2H])OB(F)F
inactive: SR leukemia 22.7% | RPMI-8226 leukemia 10.7% | OVCAR-8 ovarian 19.2% | OVCAR-5 ovarian 107% | OVCAR-4 ovarian 74.7% | SK-OV-3 ovarian 107% | IGROV1 ovarian 87.4% | OVCAR-3 ovarian 42.1% | HS 578T breast 91.9% | NCI/ADR-RES ovarian 76.5%

CCOC(=O)c1c(C)nc2ccccc2c1/C=C/c1ccccc1
inactive: SR leukemia 60.3% | RPMI-8226 leukemia 42.2% | OVCAR-8 ovarian 53.8% | OVCAR-5 ovarian 97% | OVCAR-4 ovarian 65% | SK-OV-3 ovarian 91.5% | IGROV1 ovarian 75% | OVCAR-3 ovarian 79.6% | HS 578T breast 94.8% | NCI/ADR-RES ovarian 24.8%

O=C1C(Nc2ccccn2)=C(I)C(=O)c2ncccc21
active: SR leukemia 2% | RPMI-8226 leukemia -15.5% | OVCAR-8 ovarian -15.3% | OVCAR-5 ovarian -55.3% | OVCAR-4 ovarian -53.3% | SK-OV-3 ovarian -44.9% | IGROV1 ovarian -67.5% | OVCAR-3 ovarian -48.4% | HS 578T breast -10.1% | NCI/ADR-RES ovarian -7.85%

O=C(C1=Cc2cc3ccccc3n2Cc2cnnn21)c1ccc(O)cc1
inactive: SR leukemia 35.1% | RPMI-8226 leukemia 63.8% | OVCAR-8 ovarian 64.8% | OVCAR-5 ovarian 91.2% | OVCAR-4 ovarian 81.3% | SK-OV-3 ovarian 74.5% | IGROV1 ovarian 41.1% | OVCAR-3 ovarian 20.6% | HS 578T breast 49.4% | NCI/ADR-RES ovarian 37.2%

Nc1ccc(-c2csc(-n3[nH]c(=O)ccc3=O)n2)cc1
inactive: SR leukemia 102% | RPMI-8226 leukemia 97.3% | OVCAR-8 ovarian 101% | OVCAR-5 ovarian 108% | OVCAR-4 ovarian 101% | SK-OV-3 ovarian 112% | IGROV1 ovarian 99% | OVCAR-3 ovarian 113% | HS 578T breast 100% | NCI/ADR-RES ovarian 94.4%

O=C(Cc1ccc(/C=C/C(=O)c2ncc[nH]2)cc1)Nc1cc(C(F)(F)F)cc(C(F)(F)F)c1
active: RPMI-8226 leukemia -18%
inactive: SR leukemia 41.1% | OVCAR-8 ovarian 87.1% | OVCAR-5 ovarian 103% | OVCAR-4 ovarian 100% | SK-OV-3 ovarian 105% | IGROV1 ovarian 84.4% | OVCAR-3 ovarian 59.3% | HS 578T breast 87.6% | NCI/ADR-RES ovarian 102%

N#C/C(=C\C=C\c1ccc(-c2cc(Cl)ccc2Cl)o1)c1nc2ccccc2s1
inactive: SR leukemia 92.7% | RPMI-8226 leukemia 96.5% | OVCAR-8 ovarian 96.4% | OVCAR-5 ovarian 102% | OVCAR-4 ovarian 98.9% | SK-OV-3 ovarian 76.8% | IGROV1 ovarian 70.6% | OVCAR-3 ovarian 105% | HS 578T breast 100% | NCI/ADR-RES ovarian 100%

Cc1ccc(C(=O)c2ccc(CC(=O)NN3C(=O)c4ccccc4C3=O)n2C)cc1
inactive: SR leukemia 110% | RPMI-8226 leukemia 100% | OVCAR-8 ovarian 98.9% | OVCAR-5 ovarian 93.7% | OVCAR-4 ovarian 101% | SK-OV-3 ovarian 109% | IGROV1 ovarian 98.6% | OVCAR-3 ovarian 107% | HS 578T breast 104% | NCI/ADR-RES ovarian 99.1%

Cc1nnc(-c2ccc3c(c2)nc(/C=C/c2ccccc2)n3C2CCCCC2)o1
inactive: SR leukemia 46% | RPMI-8226 leukemia 44.3% | OVCAR-8 ovarian 80.2% | OVCAR-5 ovarian 125% | OVCAR-4 ovarian 82.3% | SK-OV-3 ovarian 64.8% | IGROV1 ovarian 77.1% | OVCAR-3 ovarian 75.4% | HS 578T breast 90.3% | NCI/ADR-RES ovarian 85.2%

CCN1C(=O)N(CC)C2C1NN=c1s/c(=C\c3cnc(C)n3C)c(=O)n12 (stereo not given)
active: OVCAR-3 ovarian -17.6% | HS 578T breast -1.81%
inactive: SR leukemia 25.3% | RPMI-8226 leukemia 20.1% | OVCAR-8 ovarian 14.8% | OVCAR-5 ovarian 35.2% | OVCAR-4 ovarian 52% | SK-OV-3 ovarian 27.9% | IGROV1 ovarian 35.1% | NCI/ADR-RES ovarian 75.4%

C#CC#CC#CC#CC#CC#CC#CC#CCC1OC[C@H](COC(=O)O[C@@H](C(=O)O[C@H]2C[C@@]3(O)[C@@H](OC(=O)c4ccccc4)[C@@H]4[C@]5(OC(C)=O)CO[C@@H]5C[C@H](O)[C@@]4(C)C(=O)[C@H](OC(C)=O)C(=C2C)C3(C)C)[C@@H](NC(=O)c2ccccc2)c2ccccc2)O1 (stereo not given in full)
inactive: SR leukemia 24.6% | RPMI-8226 leukemia 15.4% | OVCAR-8 ovarian 31.4% | OVCAR-5 ovarian 26% | OVCAR-4 ovarian 57.5% | SK-OV-3 ovarian 53.5% | IGROV1 ovarian 33.2% | NCI/ADR-RES ovarian 106%
active: OVCAR-3 ovarian 9.45% | HS 578T breast 8.95%

O=C1/C(=C\c2cccc3nccnc23)SC(=S)N1CCc1ccc(O)cc1
inactive: SR leukemia 92.1% | RPMI-8226 leukemia 83% | OVCAR-8 ovarian 99.1% | OVCAR-5 ovarian 104% | OVCAR-4 ovarian 89.4% | SK-OV-3 ovarian 110% | IGROV1 ovarian 95.4% | OVCAR-3 ovarian 101% | HS 578T breast 95.4% | NCI/ADR-RES ovarian 96.9%

Fc1ccc(Cn2cc(CSc3nc4ccccc4o3)nn2)cc1
inactive: SR leukemia 103% | RPMI-8226 leukemia 105% | OVCAR-8 ovarian 102% | OVCAR-5 ovarian 100% | OVCAR-4 ovarian 98.9% | SK-OV-3 ovarian 91.3% | IGROV1 ovarian 98.8% | OVCAR-3 ovarian 98.5% | HS 578T breast 105% | NCI/ADR-RES ovarian 109%

O=c1ccc(=O)n(-c2nc(-c3ccc([N+](=O)[O-])cc3)cs2)[nH]1
inactive: SR leukemia 94.5% | RPMI-8226 leukemia 95.3% | OVCAR-8 ovarian 102% | OVCAR-5 ovarian 102% | OVCAR-4 ovarian 101% | SK-OV-3 ovarian 107% | IGROV1 ovarian 99.3% | OVCAR-3 ovarian 102% | HS 578T breast 98.8% | NCI/ADR-RES ovarian 104%
